Laboratory results: PubChem BioAssay AID1851 (National Center for Advancing Translational Sciences (NCATS), 2009)
Hit rate of the full screen: of about 16,000 compounds, about 5,800 (36%) were called active. About 23% were inconclusive and are not listed. Calls come from the whole dose curve; as a rule, active = well fitted curve in the direction sought with a large enough effect; inconclusive = small, poorly fitted or top-dose-only effect, or effect the other way; inactive = no such curve, though single readings can be large or run the other way. The list shows a part of the results. Some compounds were tested as several samples or in several runs, with calls that do not always agree.

Each compound was assayed against Cytochrome P450 2C19 (Homo sapiens) (UniProt P33261) (assay: Cytochrome panel assay with activity outcomes). Settings: recombinant CYP, pro-luciferin dealkylation, luminescence, p450-cyp2c19; series mostly up to 57.1 µM.
Chain of Cytochrome P450 2C19 (Homo sapiens) (P33261 whole entry, looked up): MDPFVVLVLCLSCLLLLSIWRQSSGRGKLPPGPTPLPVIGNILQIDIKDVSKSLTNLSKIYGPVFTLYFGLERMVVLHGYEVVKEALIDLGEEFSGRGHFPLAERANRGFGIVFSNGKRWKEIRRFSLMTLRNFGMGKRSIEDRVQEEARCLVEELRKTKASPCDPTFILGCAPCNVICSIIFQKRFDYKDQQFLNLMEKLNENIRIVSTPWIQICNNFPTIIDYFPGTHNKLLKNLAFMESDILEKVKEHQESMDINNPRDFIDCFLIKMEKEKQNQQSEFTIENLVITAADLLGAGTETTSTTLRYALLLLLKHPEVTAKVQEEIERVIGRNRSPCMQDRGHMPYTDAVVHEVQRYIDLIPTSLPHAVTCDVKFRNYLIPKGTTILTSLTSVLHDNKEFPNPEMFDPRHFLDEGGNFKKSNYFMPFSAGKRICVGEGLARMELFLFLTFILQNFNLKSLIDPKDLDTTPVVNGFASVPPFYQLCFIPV
% is set by controls: 0 for no effect and ±100 for the full control effect.

SMILES	AC50	activity, negative = inhibition
CCN(Cc1cc(Cl)cc(C)c1O)Cc1c(O)ccc2ccccc12	1.26 µM (active)	
CC(=O)[C@@H]1CC[C@@H]2[C@@H]3C[C@H](C)C4=CC(=O)CC[C@@]4(C)[C@H]3[C@H](O)C[C@]21C	inactive	
N=c1n(-c2ccccc2)c(O)cc(=O)n1-c1ccccc1	inactive	
C[C@@H]1[C@H]2CC[C@@H]3[C@@H]4CC=C5C[C@@H](N(C)C)CC[C@]5(C)[C@@H]4CC[C@@]32CN1C	inactive	
Cc1cc(N2CCOCC2)ccc1/C=C1\SC(=O)N(C(C)C)C1=O	10 µM (active)	
Cc1cnc(CNc2ccnc(-c3c(C)noc3C)n2)cn1	inactive	
S=C(NCc1ccccn1)Nc1cccc(Cl)c1	3.55 µM (active)	
O=C(NC1CCCCC1)C(c1cccs1)N(Cc1cccs1)C(=O)c1ccco1 (stereo not given)	1.58 µM (active)	
COc1ccccc1CNc1ccnc(-c2ccoc2)n1	7.94 µM (active)	
C=CCNC(=S)Nc1ccc2nc(C)c(C)nc2c1	inactive	
Brc1ccc(-c2nnc(-c3ccccc3)c(N3CCSCC3)n2)cc1	14.1 µM (active)	
CCCc1ccc(C2C3=C(CC(C)(C)CC3=O)NC3=C2C(=O)c2ccccc23)cc1 (stereo not given)	4.47 µM (active)	
COCc1c(C(N)=O)nnn1-c1nonc1N	inactive	
CCC/C=C(\CCC)C(NC(=O)c1ccc(C(F)(F)F)cc1)c1ccccc1 (stereo not given)	10 µM (active)	
CN(C)C(=O)c1ccc(-c2cncnc2N2CCNCC2)cc1	inactive	
CN(C)CCOC(=O)c1ccc(N)cc1		-21.2% [at 11.4 µM] (inactive)
NCCSC[C@H](N)C(=O)O		-6.06% [at 11.4 µM] (inactive)
N#Cc1ccc(-c2ccccc2)nc1SCC(=O)c1cccc(Cl)c1	2.24 µM (active)	
COc1cccc(-c2ccc3ncnc(NCc4cccnc4)c3c2)c1	0.0126 µM (active)	
COCCNc1nc(-c2ccccc2OC)nc2ccccc12	inactive	
CCOC(=O)N1CCN(C(=O)c2cnc3n(c2=O)CCS3)CC1	inactive	
CN(C)CCN1C(=O)C(O)=C(C(=O)c2cc3ccccc3o2)C1c1ccccn1 (stereo not given)	inactive	
CCC(=O)[C@@]1(C)[C@H](C)C[C@@H]2[C@@H]3CCC4=CC(=O)C=C[C@@]4(C)[C@H]3[C@H](O)C[C@]21C	inactive	
Cc1cccc(OCCn2c(-c3ccco3)nc3ccccc32)c1	1.58 µM (active)	
Cc1ccc(C(=O)NC2CCCCCC2)cc1N1CCCC1=O	inactive	

SMILES	AC50	activity, negative = inhibition
CCSc1nc2nc(C)cc(C)n2n1	inactive	
CCCc1nnc(NC(=O)CCC(=O)N2CCN(c3ccccn3)CC2)s1	inactive	
CN1CCCC[C@@H]1CCN1c2ccccc2Sc2ccc(S(C)=O)cc21 (stereo not given in full)	inactive	
COc1ccc(-c2nc3cnc(N4CCNCC4)nc3n(Cc3ccc(F)cc3)c2=O)cc1	inactive	
CCCC(=O)Nc1nnc(CCN2CCCCC2)s1	inactive	
CC1=NNC(=O)C1CCC(=O)N/N=C\c1ccccc1[N+](=O)[O-] (stereo not given)	inactive	
COC(=O)c1ccccc1NC(=O)c1ccc(COc2ccc(C)c(C)c2)o1	2 µM (active)	
O=C1C2[C@@H](c3ccccc3)N[C@@H](c3ccccc3)C1[C@H](c1ccccc1)N[C@H]2c1ccccc1		-2.21% [at 11.4 µM] (inactive)
CCS(=O)(=O)N1CCC(C(=O)NCC2CCCO2)CC1 (stereo not given)	inactive	
O=C1[C@H]2[C@H]3[C@H](O)[C@H](O)C/C(=N/OC[C@@H](O)COCc4ccco4)[C@H]3CC[C@@H]2C(=O)N1Cc1ccc2c(c1)OCO2		4.07% [at 11.4 µM] (inactive)
O=C(Nc1cccc(F)c1)N1CCCC2(CCNCC2)C1	inactive	
CN(C)c1ccc(-c2nc3n(n2)C(c2cccnc2)C2=C(CC(C)(C)CC2=O)N3)cc1 (stereo not given)	14.1 µM (active)	
Cc1nc(NS(=O)(=O)c2ccc(Br)cc2)c2c3c(sc2n1)CCC3	3.55 µM (active)	
CCc1ccc2c(-c3cccc(Cl)c3)nc(=O)n(CC)c2n1	inactive	
CCCC(O)(CCC)C(=O)NN1CCCCC1	inactive	
N#Cc1cccc(-c2cc(-n3ccnc3)ncn2)c1	0.158 µM (active)	
C[N+](C)(C)CCO	inactive	
Cn1c(C[C@@H](O)c2nc3ccccc3n2C)nc2ccccc21		-23.7% [at 11.4 µM] (inactive)
Cc1onc(-c2ccccc2)c1C(=O)NCCc1c[nH]c2ccccc12	1.78 µM (active)	
Cc1ccccc1-n1cnc2cc(NCc3cccs3)ccc21	2.51 µM (active)	
N#C/C(=C/c1ccc(N2CCCC2)c([N+](=O)[O-])c1)c1nc2ccccc2[nH]1	1.26 µM (active)	
COCCCNC(=O)C1CC(=O)N(CCc2ccc(OC)c(OC)c2)C1 (stereo not given)	inactive	
O=C(CSc1ccc(Cl)cc1)Nc1cccc(-c2nc3ncccc3o2)c1	8.91 µM (active)	
COc1ccc2[nH]cc(CCNc3cc(-c4ccccc4C(F)(F)F)ncn3)c2c1	10 µM (active)	
Cc1ccccc1C(=O)NNC(=O)c1ccc(F)cc1	inactive	

SMILES	AC50	activity, negative = inhibition
C=C[C@@]1(C)CC(=O)[C@@]2(O)[C@@]3(C)[C@@H](O)CCC(C)(C)[C@@H]3[C@H](OC(=O)CCN(C)C)[C@H](OC(C)=O)[C@@]2(C)O1	0.251 µM (active)	
CC1(C)OCC([C@H](O)C2=CCCCC2=O)CO1		2.21% [at 11.4 µM] (inactive)
CCC(=O)NC(=S)N1CCN(c2ccc([N+](=O)[O-])cc2Cl)CC1	2.82 µM (active)	
O=C1COC(c2ccccc2O)=NN1CCCN1CCCC1		43.2% [at 11.4 µM] (inactive)
O=c1c2c(-c3ccc(Cl)cc3)csc2nc2n1CCC2	8.91 µM (active)	
CN(C)CCCN1c2ccccc2Sc2ccc3ccccc3c21	1 µM (active)	
C=CCc1ccccc1OC[C@H](O)CNC(C)C	inactive	
Cc1ccccc1CNc1ncnc2c1ncn2[C@@H]1O[C@@H](CO)[C@H](O)[C@@H]1O	inactive	
O=C(O)c1cc2ccccc2c(Cc2cc3ccccc3c(C(=O)O)c2O)c1O (tested in a mixture with another compound)	inactive	
Cn1ncc2c(Nc3cccc(C(=O)O)c3)ncnc21	inactive	
COc1cccc(Nc2ncc3nc(-c4cn(C)c5ccccc45)c(=O)n(CCC#N)c3n2)c1	inactive	
CCOc1ccc(N2CC(C(=O)NCc3cccc(C)c3)CC2=O)cc1 (stereo not given)	7.94 µM (active)	
C[C@@]1(C(NC(=O)c2cccs2)c2ccc(-c3ccccc3)cc2)C[C@H]1C1CCCCC1 (stereo not given in full)	inactive	
CN(C)c1ccc(-c2nc(N3CCNCC3)c3ccccc3n2)cc1	15.8 µM (active)	
O=C1CCCc2ccccc2N1Cc1ccccc1Cl	1 µM (active)	
CCOc1ccc(-n2c(SCC(=O)Nc3ccc(OC)cc3)nc3c(c2=O)SCC3)cc1	7.08 µM (active)	
CC1CC/C(=C\c2ccc3c(c2)OCO3)C(=O)/C1=C/c1ccc2c(c1)OCO2 (stereo not given)	2.82 µM (active)	
CC(C)CO/N=C1/C[C@@H](O)[C@@H](O)[C@@H]2[C@@H]3C(=O)N([C@@H](C)c4ccccc4)C(=O)[C@H]3CC[C@H]12		-12.9% [at 11.4 µM] (inactive)
O=S(=O)(Nc1ccc(Cc2ccncc2)cc1)c1cccs1	0.0224 µM (active)	
Nc1nnc(CC(=O)N/N=C/c2cccc([N+](=O)[O-])c2)s1	inactive	
C#CCCCC(=O)Nc1ccccc1	inactive	
FC(F)(F)c1ccccc1-c1nc(NCCN2CCOCC2)c2ccccc2n1	inactive	
Cc1cc(C)c2c(-n3cccc3)n[nH]c2n1	5.01 µM (active)	
CC(C)NC(=O)COC(=O)c1cc(=O)[nH]c2ccccc12	inactive	
Cc1ccccc1-c1cncnc1N(C)Cc1ccco1	5.01 µM (active)	

SMILES	AC50	activity, negative = inhibition
COc1cc2nncc(SCc3ccc(Cl)c(Cl)c3)c2cc1OC	2.51 µM (active)	
O=C1C2CCCN2C(c2ccccc2F)N1c1ccc(Cl)cc1 (stereo not given)	25.1 µM (active)	
Cc1sc2ccccc2[n+]1CCC(C)S(=O)(=O)[O-] (stereo not given)	inactive	
CC1=CC(=O)c2ccccc2C1=O	2.51 µM (active)	
COc1cccc(OC)c1OCCNC[C@@H]1COc2ccccc2O1	794 nM (active) and inactive	
Cc1cccc(CNc2ncncc2-c2cccc(NS(C)(=O)=O)c2)c1	6.31 µM (active)	
COc1ccccc1N1CCN(CCN2C(=O)c3ccccc3C(C)(C)C2=O)CC1	inactive	
CCOc1ccccc1Nc1nc(-c2sc(NC(=O)c3ccccc3)nc2C)cs1	3.16 µM (active)	
O=C1Nc2ccccc2C(O)(C(=O)NCc2ccc3c(c2)OCO3)N1c1ccc(Cl)c(Cl)c1 (stereo not given)	inactive	
CC(C)SC(=N)N	inactive	
Cc1cccc(/C=N\Nc2cn[nH]c(=O)c2Cl)c1	10 µM (active)	
O=C(NNS(=O)(=O)c1ccc(Cl)cc1)C1CCN(Cc2ccccc2)CC1	inactive	
O=C(O)[C@@H]1[C@@H](C(=O)Nc2ncccn2)[C@@H]2C=C[C@@H]1O2		0.77% [at 11.4 µM] (inactive)
O=S(=O)(c1cccc2c(Cl)cccc12)N1CCCNCC1	inactive	
Cc1cccc(CN(C)CCc2ccccn2)c1	15.8 µM (active)	
CS(=O)(=O)Nc1cccc(-c2nc(NCc3cccs3)c3ccccc3n2)c1	10 µM (active)	
O=C(COc1ccc(Br)cc1)N1CCC(c2ccccc2)C1 (stereo not given)	1.12 µM (active)	
Cc1cccc(NC(=O)CSc2nc3ccccc3c3nc(CCc4c(C)n[nH]c4C)nn23)c1	7.94 µM (active)	
CNc1cc(-c2c(C)noc2C)ncn1	inactive	
COc1ccc([C@@H]2CC(=O)c3c(O)cc(O[C@H]4O[C@@H](CO[C@H]5O[C@@H](C)[C@@H](O)[C@@H](O)[C@@H]5O)[C@@H](O)[C@@H](O)[C@@H]4O)cc3O2)cc1O	inactive	
CCCCc1ccc(-c2csc(/C(C#N)=C/c3ccc(C)o3)n2)cc1	5.62 µM (active)	
Cc1ccc(NCC(=O)N/N=C/c2ccc(OC(=O)c3ccco3)cc2)cc1	2.51 µM (active)	
Cn1c(=O)n(C)c2cc([N+](=O)[O-])c(N3CCN(C(=O)c4ccccc4Cl)CC3)cc21	17.8 µM (active)	
CCN(CC)CCOc1ccc(/C(=C(\Cl)c2ccccc2)c2ccccc2)cc1		-31.9% [at 25.6 µM] (inactive)
Cc1cccc2cc(CN(Cc3ccccc3)C(=O)c3cccc(F)c3)c(Cl)nc12	2.82 µM (active)	
